# Data from ChEMBL document CHEMBL4513216, “Probing the Open Global Health Chemical Diversity Library for Multistage-Active Starting Points for Next-Generation Antimalarials” (ACS Infect Dis, 2020).
# Hit rate of the full screen: of about 68,000 compounds, about 2,700 (4%) showed an effect of 50% or more. The entries come from a sample that favours strong results as a whole.
# Tested on: Plasmodium berghei
# Experiment: Screen against P. berghei liver stage (PbLuc), transformed with Luciferase, at 2uM
# Assay type: functional, HepG2
# Settings: tested at 2 uM
row,SMILES,INHIBITION
1,Clc1ccccc1C1(c2ccnc(C3CCCC3)n2)CCNCC1,11.94%
2,CCCOC(C)C(=O)N1CCC(O)(c2ccc3nc(C)ccc3c2)CC1 (centres undefined),52.66%
3,CN(Cc1ccc(Cl)c(Cl)c1)C(=O)CNC(N)=O,32.81%
4,COc1ccc(CN2CCC(O)(CN3CCCCC3)C2)c(C)c1 (centres undefined),-1.21%
5,CC(C)CC(=O)N1C[C@@H]2CCN(c3cnccn3)C[C@@H]2C1,20.51%
6,Cc1ccc(CN2CCCN(Cc3cscn3)CC2)cc1,-6.56%
7,CC(C)C(NC(=O)Cn1ccc(=O)n(C)c1=O)c1ccc(F)cc1 (centres undefined),-56.99%
8,CC(C)(C)C(CCO)NC(=O)Nc1ccncc1 (centres undefined),6.84%
9,O=C(CC1CC1)N1CCO[C@H]2[C@H](OCCCn3cccn3)CC[C@@H]21,37.74%
10,COCCN1C[C@H]2[C@@H](C1)N(C(=O)COc1ccccc1)CC[C@H]2OC,-75.33%
11,COc1ccc(CC(=O)N2CC[C@H](CO)[C@H](O)C2)c(OC)c1,26.93%
12,CN(C)C(=O)CN1CCCCC1c1nc(N)ncc1-c1cccc(F)c1 (centres undefined),65.76%
13,Cc1nn(C)c2nc(NC(C)c3nnn[nH]3)sc12 (centres undefined),-16.31%
14,O=C(c1cnc(-c2cccnc2)nc1)N1CCC(c2ccncc2)CC1,-70.5%
15,CCCc1nc(CN2CCCC2c2cnn(C)c2)cs1 (centres undefined),58.52%
16,Cc1nnc([C@]23COC[C@H]2CN(Cc2nccs2)C3)o1,51.36%
17,CN(C)CCn1ccnc1C1CCCN(c2nccc3ccccc23)C1 (centres undefined),49.94%
18,O=C(NCc1ccco1)[C@H]1C[C@@H]2CCN(c3nncs3)C[C@H]2O1,-2.66%
19,CC(C(=O)NCCOc1ccccc1)n1cncn1 (centres undefined),26.76%
20,O=c1c(NCc2ccccn2)c(NCC(O)CN2CCOCC2)c1=O (centres undefined),15.02%
21,CCC(=O)NCc1cc(C2CC2)n(C2CCCC2)n1,50.7%
22,O=C(c1cn(CC(=O)N2CCCCCC2)c2ccccc12)C1CC1,-45.95%
23,CCCc1nnc(N2CCN(c3ccccc3OCC)CC2)o1,-11.34%
24,Cc1ccc(F)cc1NC(=O)CCn1cncn1,5.31%
25,CN(C)c1ncccc1CNC(=O)NCc1ccco1,37.15%
26,CCn1cc(CN2CCCN(C(=O)CCN3CCCC3=O)CC2)cn1,-35.65%
27,O=C(CCCc1ccccn1)NCC(O)c1c(F)cccc1F (centres undefined),17.98%

row,SMILES,INHIBITION
1,Cc1cncc(C(=O)N2CCN(c3cnn(C)c(=O)c3)CC2)c1,41.05%
2,CC(=O)N1CCCN(C(C(=O)O)c2cccc(C)c2C)CC1 (centres undefined),-17.37%
3,CN1CCN(C=C2N=C(c3cc(-c4ccc(F)cc4)n[nH]3)ON2)CC1,22.39%
4,CC(C)n1ccnc1CN1CCOC(C)(C(=O)N2CCOCC2)C1 (centres undefined),13.58%
5,CCCS(=O)(=O)N(C)C(=O)CCc1ccsc1,8.59%
6,COC(=O)c1sc2cccc(F)c2c1CNC(=O)C1CC1,15.28%
7,Cc1nc(O)c2c(n1)CCN(Cc1cc(C)sc1C)CC2,-0.21%
8,COCCN1CCN(Cc2csc(-c3cnn(C)c3)n2)CC1,-20.82%
9,CCS(=O)(=O)N1CCC2(CC1)CN(C(=O)N(C)C)Cc1ccccc12,6.79%
10,CN(C)C1CCN(C(=O)CCc2cc(Br)cs2)CC1,41.05%
11,Cc1noc(C)c1CNC(=O)N(C1CC1)C(C)c1ccco1 (centres undefined),50.91%
12,CSCC(=O)N1CCCN(c2ccccc2C)CC1,2.91%
13,Cc1ccc(OCC(=O)NC2CCN(S(C)(=O)=O)CC2)cc1,30.88%
14,COc1ccc(F)cc1-c1ccccc1CC1(C(=O)O)CCOCC1,53.95%
15,Cc1cc(C(=O)N2CCc3c(ncn3CCc3ccccc3)C2)on1,50.59%
16,Cc1ccc(C)n1-c1ccc(C(=O)NCCNc2ncccn2)cc1,1.61%
17,COc1cccc(OC2CN(C(=O)c3ccnc(OC)c3)C2)c1,6.85%
18,O=C(Cn1cccnc1=O)NCc1cccnc1OCC(F)(F)F,3.95%
19,O=c1c(-c2ccnc(NC3CCCCC3)n2)cnc2sc(Cl)cn12,10.83%
20,Cc1cccc(-c2nccnc2C2CCN(C)CC2)c1C,-25.17%
21,O=c1[nH]c2nc(NCC3CCCO3)ncc2c(=O)n1-c1cccc(F)c1 (centres undefined),61.06%
22,CCCC(=O)Nc1ccc(CC(=O)N(CC)CC2CCCCO2)cc1 (centres undefined),-5.44%
23,O=S(=O)(c1cccs1)N1CC[C@H]2[C@H]1CCN2c1ncccn1,56.76%
24,CC(C)(C)c1n[nH]cc1CNC1CCC(OCC(F)(F)F)CC1 (centres undefined),-8.63%
25,CCc1cc(CN2CCCCC2c2ccc(F)cc2)on1 (centres undefined),-19.3%
26,Cc1cccc(C(=O)N2CCN(C)CC2)c1NC(=O)c1ccncc1,29.22%
27,Cc1nc2sccn2c1C(=O)N1CCc2c(nc(N(C)C)[nH]c2=O)C1,68.02%
